For 20 compounds, growth inhibition results are on record in PubChem BioAssay (NCI).

A short description of experiment [1]: NCI Yeast Anticancer Drug Screen. Data for the rad50 strain (AID 155).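 Also: 0% = growth of vehicle-only cultures of the same strain.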 The settings on record: S. cerevisiae rad50 strain growth inhibition; at 50.0 µM; hits give high values. In a few lines:
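Compounds were tested on a yeast strain with an engineered DNA damage repair alteration; the reported value is growth inhibition normalised to vehicle treatment.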

Experiment [2] can be described thus: NCI Yeast Anticancer Drug Screen. Data for the mec2-1 strain (AID 157). Conditions: S. cerevisiae mec2-1 strain, at 50.0 µM, hits give high values. In a few lines: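 Vehicle-treated cultures served as reference for growth inhibition of compound-exposed mec2-1 yeast.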
The nature of experiment [3]: NCI Yeast Anticancer Drug Screen. Data for the sgs1 mgt1 strain (AID 161).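 Also: 0% = growth of cultures given vehicle only.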 Conditions: S. cerevisiae sgs1 mgt1 strain, at 50.0 µM, hits give high values. In a few lines:
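Mutant yeast exposed to compound; growth scored against vehicle-only wells.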

Experiment [4] in a line: NCI Yeast Anticancer Drug Screen. Data for the cln2 rad14 strain (AID 165).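 Also: 0% = growth equal to vehicle treated cultures.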 Conditions: S. cerevisiae cln2 rad14 strain, at 50.0 µM, hits give high values. In a few lines: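 Each compound was tested on cln2 rad14 yeast. Inhibition of growth was calculated against vehicle-exposed controls.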
The nature of experiment [5]: NCI Yeast Anticancer Drug Screen. Data for the bub3 strain (AID 167). The settings on record: S. cerevisiae bub3 mutant strain, at 50.0 µM, hits give high values. In short, it runs like this:
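Growth of a checkpoint-deficient yeast mutant is measured after compound exposure. Values represent inhibition relative to vehicle.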

The nature of experiment [6]: NCI Yeast Anticancer Drug Screen. Data for the mlh1 rad18 strain (AID 175). Conditions: S. cerevisiae mlh1 rad18 strain growth inhibition; at 50.0 µM; hits give high values. In a few lines:
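Vehicle-treated cultures served as the reference for growth inhibition in a yeast strain carrying DNA damage repair alterations exposed to each compound.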

The structures appear in SMILES notation. This is part of a sample that, as a whole, favours compounds with a hit. Of some 79,000 tested, about 15% had one in any assay. A number with no mark means an inactive call. Active and inactive are the calls of the source. Rule as the data show it: active = growth inhibition above about 70%; inactive = the rest.

Consider `Cc1cn(C2CC3[O][Sn]([c]4ccccc4)([c]4ccccc4)[O]CC3O2)c(=O)[nH]c1=O` (stereo not given), for which the growth inhibition in experiment [1] is 8.65%; in experiment [2] it was 35.8%; in experiment [3], 16.6%; in experiment [4] it was 7.6%; in experiment [5], 13.2%; in experiment [6] it was 47%.
Turning to `Cc1c(C)c(CC(=O)N2CC2)c(C)c(C)c1CC(=O)N1CC1`, the growth inhibition was -23.4% in experiment [1]; 9.75% in experiment [2]; -3.9% in experiment [3]; -26.1% in experiment [4]; 2.65% in experiment [5]; -36.2% in experiment [6].
For `COc1ccc(OC)c(NC(=O)Nc2ccc(I)cc2)c1`, the growth inhibition in experiment [1] was 46.8%; in experiment [2], 42%; in experiment [3] it was 33.9%; in experiment [4], 15.1%; in experiment [5] it was 52.9%; in experiment [6] it was 56%.
In the case of `CCCCCc1cc[n+](CC(=O)c2ccccc2)cc1`, the growth inhibition in experiment [1] was 4.45%; in experiment [2], 0.7%; in experiment [3], -12.1%; in experiment [4], -62.7%; in experiment [5], -10.4%; in experiment [6], 12.8%.
Turning to `CCOc1ccccc1NC(=O)Nc1cccc(C(F)(F)F)c1`, the growth inhibition is 68.8% in experiment [1]; 60.5% in experiment [2]; 76% (active) in experiment [3]; 72.3% (active) in experiment [4]; 76% (active) in experiment [5]; 88.9% (active) in experiment [6].
As to `C/C(=N/NC(N)=O)c1ccc(C)o1`, the growth inhibition was 1.85% in experiment [1]; -3.55% in experiment [2]; -4.4% in experiment [3]; -0.75% in experiment [4]; 1.55% in experiment [5]; 0.35% in experiment [6].
For the compound `CN(C)c1ccc(Cc2ccc(N(C)C)cc2[N+](=O)[O-])c([N+](=O)[O-])c1`, the growth inhibition in experiment [1] was -4.35%; in experiment [2] it was 11.2%; in experiment [3], 19.9%; in experiment [4] it was 6.1%; in experiment [5] it was 15.3%; in experiment [6], -1.35%.
Consider `COC(=O)c1nc(N)nc(C(=O)OC)c1C(=O)c1cccc2ccccc12`, for which the growth inhibition in experiment [1] is -33.5%; in experiment [2], -26.1%; in experiment [3], 1.65%; in experiment [4] it was -26.8%; in experiment [5] it was -33.3%; in experiment [6], -20.9%.
On to `CCCC(=O)C(N)CC(C)C` (stereo not given), for which the growth inhibition in experiment [1] is -8.2%; in experiment [2] it was 5.4%; in experiment [3] it was 10.6%; in experiment [4] it was 1.15%; in experiment [5], 2.45%; in experiment [6] it was -4.15%.
`COCCNC(C)=O`: the growth inhibition was 13.8% in experiment [1]; 0.7% in experiment [2]; 12% in experiment [3]; -17.1% in experiment [4]; -11.2% in experiment [5]; 3.7% in experiment [6].
Take `CC(=O)NNc1nc(C)c(C(/C=C/c2ccc(/C=C/C(=N\NC(=O)c3ccncc3)c3sc(NNC(C)=O)nc3C)cc2)=N/NC(=O)c2ccncc2)s1`: the growth inhibition in experiment [1] was -16.6%; in experiment [2], -7.35%; in experiment [3], -8.95%; in experiment [4] it was 12.7%; in experiment [5], 1.4%; in experiment [6] it was -13.3%.
Take `O=[N+]([O-])c1ccc(NC2CCCCC2)nc1`: the growth inhibition in experiment [1] is 14%; in experiment [2], -9.85%; in experiment [3], 13.9%; in experiment [4], 7.65%; in experiment [5] it was 42.6%; in experiment [6], -1.55%.
In the case of `Clc1ccc(/C=C/c2ccc3ccccc3n2)cc1`, the growth inhibition in experiment [1] is -2.65%; in experiment [2] it was -11.6%; in experiment [3], -13%; in experiment [4] it was -28.3%; in experiment [5] it was -14%; in experiment [6] it was 12%.
As to `CC(=O)OCC1OC(n2cc([N+](=O)[O-])c(=O)[nH]c2=O)C(OC(C)=O)C(OC(C)=O)C1OC(C)=O` (stereo not given), the growth inhibition was -12.8% in experiment [1]; 9.9% in experiment [2]; -8.65% in experiment [3]; -20% in experiment [4]; 12.8% in experiment [5]; -35.1% in experiment [6].
`COc1cc(/C=C2/C(=O)N(C(=O)c3ccc(Cl)cc3)N=C2C)cc(OC)c1OC`: the growth inhibition in experiment [1] was 10%; in experiment [2], -5.75%; in experiment [3], 2.95%; in experiment [4] it was -48.1%; in experiment [5], 24.6%; in experiment [6], 39%.
In the case of `CC1C(=O)N(c2ccccc2)C1c1ccccc1` (stereo not given), the growth inhibition in experiment [1] is -18.6%; in experiment [2] it was -31.3%; in experiment [3] it was -11.9%; in experiment [4], -24.6%; in experiment [5], 2.95%; in experiment [6], -19.6%.
As to `CC(C)C1NC(=O)[C@H](C)OC(=O)[C@@H](C(C)C)NC(=O)[C@@H](C)OC(=O)C(C(C)C)NC(=O)[C@H](C)OC1=O` (stereo not given in full), the growth inhibition in experiment [1] is -36.7%; in experiment [2], -2.15%; in experiment [3], -17.1%; in experiment [4] it was 14.9%; in experiment [5] it was 2.85%; in experiment [6], -10.2%.
On to `N=C(N)c1ccc(NC(=O)c2ccc(C(=O)Nc3ccc(C(=N)N)cc3)c(N)c2)cc1`, for which the growth inhibition in experiment [1] is 9.9%; in experiment [2] it was 18.1%; in experiment [3] it was -7.6%; in experiment [4] it was -7.85%; in experiment [5] it was -1.95%; in experiment [6], -7.3%.
Turning to `C=CCNC(=S)Nc1c(C)cc(C)cc1C`, the growth inhibition in experiment [1] was 7.2%; in experiment [2], 8.4%; in experiment [3], 9.65%; in experiment [4], -51.4%; in experiment [5] it was 4.3%; in experiment [6], 12.2%.
As for `[B-][N+]1(C)CC[N+]([B-])(C)CC1` (stereo not given), the growth inhibition in experiment [1] is -0.6%; in experiment [2] it was 5.8%; in experiment [3] it was -7%; in experiment [4], 16.1%; in experiment [5] it was -5.65%; in experiment [6], -11.6%.
